# From PubChem BioAssay
# CD40 NFkB inh – CD40 pathway inhibition in BL2 cells; BL2 NF-kB luciferase reporter, CD40L-induced, 4 h; inhibition, % at 10 µM; 83,000 tested, 0.94% active; AID 1053188;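 active = mean inhibition of at least 50% with a set share of replicates also reaching that level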;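 also: 0% = neutral control wells and 100% = IKK inhibitor VII at 50 µM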
# * hit, by the source's call; ! = not confirmed by another sample; [ ] = another dose, or the depositor's remark. Shown is part of a subset that was picked to be rich in hits.
SMILES,CD40 NFkB inh
COc1cccc(CNC(=O)[C@H]2[C@H](CO)[C@H]3Cn4c(ccc(-c5ccncc5)c4=O)[C@H]3N2C)c1,10.8[25 µM]
O=C(Nc1ccccc1)N1CC(=O)N2[C@H](CO)[C@@H](c3ccc(C#CC4CCCCC4)cc3)[C@H]2C1,54.1*[25 µM]
NC(=O)CCN1CCCCC1,-5.3
O=C(/C=C/c1cccc([N+](=O)[O-])c1)OCC(=O)c1ccccc1,-4.7
CO[C@@H](CN(C)S(=O)(=O)c1ccc(Cl)cc1)[C@H](C)CN(Cc1ccccc1Cl)[C@@H](C)CO,33.6*
CC(C)NC(=O)N1Cc2cc(C(=O)NC3CCC3)nc(-c3cccc(-c4cncnc4)c3)c2[C@@H]1CCO,9.6[25 µM]
CN1CCN(c2ccccc2NC(=O)c2ccc(-c3cccc([N+](=O)[O-])c3)o2)CC1,-10.7
CC(=O)N1[C@H](CO)[C@H](c2ccc(-c3ccccc3)cc2)[C@@H]1CNC(=O)NC(C)C,3.4[25 µM]
CC(=O)OCC(=O)C1(O)CCC2C3CCC4=CC(=O)CCC4(C)C3(Cl)C(O)CC21C (stereo unspecified),62.2*
CC(=O)N1C[C@@H]2C(c3ccccc3)[C@H](C1)N2C(=O)NC(C)C (stereo partly specified),1.4
Cc1ccc(C(=O)Nc2nc(-c3ccco3)c(-c3ccco3)s2)o1,-0.6
COc1ccc(NC(=O)N(C)C[C@H]2OCc3ccccc3-c3ccccc3C(=O)N([C@@H](C)CO)C[C@@H]2C)c(OC)c1,0.2[25 µM]
Cc1cc(C(=O)CN2C(=O)c3ccccc3S2(=O)=O)c(C)n1CC1CCCO1 (stereo unspecified),13.1
CN1C(=O)c2cc(NC(=O)C3CCCC3)ccc2OC[C@H]2O[C@H](CC(=O)NCCc3ccncc3)CC[C@@H]21,-2.6
COc1ccc(NC(=O)Nc2ccc3c(c2)C(=O)N([C@@H](C)CO)C[C@@H](C)[C@@H](CN(C)Cc2ccc(C(F)(F)F)cc2)OCCCC[C@H](C)O3)cc1,-0.5
C/C=C/c1ccc([C@H]2[C@@H](CNC(=O)C3CC3)N(C(=O)NCCC)[C@H]2CO)cc1,9.6
Cc1nnc(C)c2c(C)n(/N=C/c3cc(Br)ccc3O)c(C)c12,-1.3
NC1=NC2(CCCCC2)n2c(nc3ccccc32)N1,-9.2
COc1cccc(S(=O)(=O)N(C)C[C@@H]2OCc3ccccc3-c3c(n(C)c4ccccc34)C(=O)N([C@H](C)CO)C[C@H]2C)c1,64.2*[25 µM]
COc1ccc2c3c([nH]c2c1)[C@H](CO)N(C)CC31CCN(C(=O)c2ccccc2F)CC1,-5.4[25 µM]
CNC[C@H]1Oc2ccc(NC(C)=O)cc2C(=O)N(C)C[C@@H]1C,5.2
O=C(C[C@@H]1C[C@H]2c3cc(NC(=O)c4cccnc4)ccc3O[C@H]2[C@H](CO)O1)NCCc1ccccc1,2.8[25 µM]
C[C@@H](NC(=O)[C@@H]1[C@@H](CO)[C@@H]2Cn3c(cccc3=O)[C@H]1N2C(=O)C1CCCC1)c1ccccc1,10.7
COc1ccc(C#Cc2ccc3c(c2)[C@H]2[C@H](CCN2C(=O)C2CCC2)[C@@H](CO)N3)cc1,4.3
C[C@@H]1CN([C@@H](C)CO)C(=O)c2ccccc2-c2ccccc2CO[C@@H]1CN(C)S(=O)(=O)c1ccc(C#N)cc1,0.6
SMILES,CD40 NFkB inh
O=C(COc1cccnc1[N+](=O)[O-])Nc1c(Cl)cccc1Cl,4.5
CC(C)C#Cc1ccc([C@@H]2[C@H](CO)N3C(=O)CN(C(=O)c4ccc5c(c4)OCO5)C[C@@H]23)cc1,5.2[25 µM]
CCc1cccc2sc(N(CCCN3CCOCC3)C(=O)CS(=O)(=O)c3ccccc3)nc12,-1.0
Cc1cccc(S(=O)(=O)N(C)C[C@H]2OCc3ccccc3-c3c(n(C)c4ccccc34)C(=O)N([C@H](C)CO)C[C@@H]2C)c1,9.0
O=C(/C=C\Nc1ccccc1Br)c1ccc2c(c1)OCO2,57.4*
CN1CCN(C(=O)C[C@@H]2CC[C@H]3[C@H](COc4ccc(NC(=O)C5CCCC5)cc4C(=O)N3C)O2)CC1,-4.5
N#C[C@H]1[C@H](c2ccccc2-c2ccccc2)[C@H](CO)N1C(=O)NC1CCCC1,26.7[25 µM]
CCCNC(=O)N1[C@@H](CO)[C@H](c2ccc(C3=CCCC3)cc2)[C@@H]1CNC(C)=O,6.1
C1=C(CN2CCOCC2)COc2c1cccc2OCC1CNCCO1 (stereo unspecified),0.9[25 µM]
CCOC(=O)c1c(C)nc(C)c(C(=O)OCC)c1-c1cccc([N+](=O)[O-])c1,-2.7
C[C@H]1CC(=O)N[C@@H](c2ccccc2)C/C=C\C[C@H](c2ccccc2)NC1=O,10.3[25 µM]
CCCN1[C@@H]2c3ccc(/C=C/c4ccccc4)c(=O)n3C[C@H]1[C@H](CO)[C@H]2C(=O)NCC1CC1,10.9[25 µM]
O=C(C1CCOCC1)N1CC(=O)N2[C@@H](CO)[C@H](c3ccc(C#CC4CCCCC4)cc3)[C@@H]2C1,-13.3[25 µM]
COc1cccc(-c2ccc(C3[C@@H]4CN(Cc5cccc(F)c5)C[C@H]3N4)cc2)c1 (stereo partly specified),60.3*!
COC(=O)CCCSc1nccn1-c1ccccc1,-8.1
COc1ccc2c3c([nH]c2c1)[C@@H](CO)N(Cc1nccs1)CC31CN(Cc2ccncc2)C1,-9.1[25 µM]
C/C=C/c1ccc([C@H]2[C@@H](CO)N(S(C)(=O)=O)[C@H]2CN(CCC)C(C)=O)cc1,8.9[25 µM]
O=C(Nc1ccc2c(c1)[C@H]1C[C@@H](CC(=O)N3CCc4ccccc4C3)O[C@H](CO)[C@H]1O2)c1ccc2c(c1)OCO2,7.4[25 µM]
Cc1ccccc1-c1ccc(C2[C@@H]3CN(C(=O)Nc4cccc(F)c4)C[C@H]2N3)cc1 (stereo partly specified),62.3*[25 µM]
CN1c2ccc(-c3cccc(F)c3)cc2[C@@H]2[C@@H](CCN2C(=O)C2CC2)[C@@H]1CO,19.5
O=S(=O)(Nc1ccccc1)c1ccc(S(=O)(=O)N2CCCC2)cc1,1.9
C[C@H]1CN([C@@H](C)CO)S(=O)(=O)c2ccc(C#CC3CC3)cc2O[C@@H]1CN(C)Cc1ccccc1,-1.2[25 µM]
CCOC(=O)CN(c1ccccn1)S(=O)(=O)c1ccccc1,3.2
CN(C)C(=O)C(CCN1CCC(O)(c2ccc(Cl)cc2)CC1)(c1ccccc1)c1ccccc1,50.1*
O=C(C[C@@H]1C[C@H]2c3cc(NC(=O)c4cccnc4)ccc3O[C@H]2[C@H](CO)O1)NC1CCCC1,-0.2
SMILES,CD40 NFkB inh
O=c1onc(-c2ccccc2)c2ccccc12,-11.6
CC(=O)Oc1ccccc1C(=O)C=Cc1cccc([N+](=O)[O-])c1,89.3*
COc1ccc(-c2ccc3c(c2)[C@H]2[C@H](CCN2C(=O)c2cccc(F)c2)[C@@H](CO)N3)cc1,-8.2[25 µM]
C[C@@H]1CN([C@@H](C)CO)C(=O)c2c(c3ccccc3n2C)-c2ccccc2CO[C@H]1CN(C)Cc1ccc(O)cc1,-3.1
O=C(C1CCOCC1)N1CC(=O)N2[C@@H](CO)[C@H](c3ccc(C#CCc4ccccc4)cc3)[C@@H]2C1,4.0[25 µM]
Cc1cccc(S(=O)(=O)N(C)C[C@@H]2OCc3ccccc3-c3c(n(C)c4ccccc34)C(=O)N([C@H](C)CO)C[C@@H]2C)c1,15.2
COc1cccc(S(=O)(=O)N2C[C@H](O)COC[C@H]3O[C@H](CC(=O)NCCCN4CCOCC4)CC[C@@H]32)c1,-9.2[25 µM]
COCCn1c(C)cc(C(=O)COC(=O)c2ccc(Br)o2)c1C,48.4*
N#C[C@H]1[C@H](c2ccc(C#Cc3ccc(F)cc3)cc2)[C@H](CO)N1C(=O)C1CCCC1,-13.3
C[C@@H]1CN(C)C(=O)Cc2ccccc2O[C@H]1CN(C)C(=O)OC(C)(C)C,-4.3
COc1cccc(S(=O)(=O)Nc2ccc3c(c2)[C@@H]2C[C@@H](CC(=O)NCc4ccccc4F)O[C@@H](CO)[C@@H]2O3)c1,0.9[25 µM]
Cc1cc(C(=O)COC(=O)CNC(=O)c2ccccc2)c(C)n1CC1CCCO1 (stereo unspecified),57.9*
CCNC(=O)[C@H]1[C@H](CO)[C@H]2Cn3c(ccc(-c4cccnc4)c3=O)[C@@H]1N2Cc1ccccc1,-7.0[25 µM]
Cc1noc(C)c1S(=O)(=O)Nc1ccc2c(c1)CC(=O)N([C@@H](C)CO)C[C@@H](C)[C@@H](CN(C)Cc1ccc(Cl)c(Cl)c1)O2,14.7
C(=NN1CCCCCC1)c1ccc2ccccc2n1,76.8*
